Holding throughout (experiment): cell viability (% of vehicle); higher = less cytotoxic
Test [1] has as its system HCI01 (cells of a triple-negative basal-like breast cancer xenograft). The note with it: 1 µM; 72 h.
Test [2] deals with UCD52 (cells of a triple-negative basal-like breast cancer xenograft). The note with it: 1 µM; 72 h.
For test [3], the system named is WHIM2 (cells of a triple-negative basal-like breast cancer xenograft). The note with it: 1 µM; 72 h.
For test [4], the system named is WHIM30 (cells of a triple-negative basal-like breast cancer xenograft). The note with it: 1 µM; 72 h.
The subject of test [5] is HCI01. The conditions noted are these: 10 µM; 72 h.
For test [6], the system named is HCI03 (cells of an ER-positive luminal breast cancer xenograft). The note with it: 10 µM; 72 h.
Test [7] deals with HCI09 (cells of a triple-negative luminal androgen receptor type breast cancer xenograft). The note with it: 10 µM; 72 h.
For test [8], the system named is HCI11 (cells of an ER-positive luminal breast cancer xenograft). The conditions noted are these: 10 µM; 72 h.
The subject of test [9] is HCI13 (cells of an ER-positive luminal breast cancer xenograft). The conditions noted are these: 10 µM; 72 h.
Test [10] concerns HCI16 (cells of a triple-negative basal-like breast cancer xenograft). The conditions noted are these: 10 µM; 72 h.
Test [11] deals with UCD52. The note with it: 10 µM; 72 h.
Test [12] relates to WHIM2. The conditions noted are these: 10 µM; 72 h.
Test [13] has as its system WHIM30. The note with it: 10 µM; 72 h.

± gives the standard deviation of the averaged measurements.

Take `O=C1C=CC=CC1=C1NC(=C2C=CC=CC2=O)N(c2ccc(C(=O)O)cc2)N1` [Deferasirox]: the cell viability in test [1] was found to be 87.9; in [2] it was 92; in test [3] it was 92.2; in [4], 98.2; in test [5] it was 65.5 ± 9.3; in test [6] it was 129. The cell viability is 62 ± 39 in test [7]; 107 in test [8]; 62.9 ± 16 in test [9]; 101 in [10]; 77.7 ± 33 in test [11]; 95.2 ± 25 in test [12]. Further, the cell viability in [13] came to 70.1 ± 1.5.
As to `COc1ccc(CN2CCN(C(c3ccc(F)cc3)c3ccc(F)cc3)CC2)c(OC)c1OC.Cl.Cl` [Lomerizine HCl], the cell viability amounted to 85.2 in test [1]; 90.8 in [2]; 99.6 in [3]; 92.2 in test [4]; 85.8 ± 25 in test [5]; 73.6 in test [6]. Moreover, the cell viability in test [7] was found to be 58.8 ± 20; in [8] it was 78.5; in [9], 32.61 ± 0.085; in test [10], 87.8; in test [11] it was 51.5 ± 0.83; in test [12], 48.1 ± 14. The molecule further came in with a cell viability in [13] of 80 ± 1.
Turning to `CNC1CCC(c2ccc(Cl)c(Cl)c2)c2ccccc21.Cl` (stereo unspecified) [Sertraline HCl], the cell viability was found to be 92.9 in test [1]; 78.6 in test [2]; 101 in [3]; 85.2 in [4]; 27.7 ± 2.6 in [5]; 74.8 in test [6]. Also, the cell viability was 32.2 ± 4.6 in test [7]; 79.2 in [8]; 118 ± 3.2 in [9]; 60.4 in test [10]; 29.3 ± 0.42 in test [11]; 42.8 ± 3.1 in test [12]. For the same molecule, in test [13], the cell viability was determined as 58.9 ± 1.9.
Regarding `CN1CCN(CCOc2cc(OC3CCOCC3)c3c(Nc4c(Cl)ccc5c4OCO5)ncnc3c2)CC1` [Saracatinib (AZD0530)], the cell viability is 67.9 in test [1]; 38.7 in [2]; 33.9 in [3]; 57.5 in test [4]; 63.85 ± 0.43 in test [5]; 48.7 in [6]. Besides, the cell viability in test [7] came out at 68.3 ± 18; in [8], 105; in test [9], 53 ± 1.4; in test [10] it was 69.1; in test [11] it was 43.8 ± 5.4; in [12], 40.2 ± 11. In test [13], this molecule displayed a cell viability of 84.6 ± 3.6.
For `CN(C)CC=CC(=O)Nc1cc2c(Nc3ccc(F)c(Cl)c3)ncnc2cc1OC1CCOC1.O=C(O)C=CC(=O)O.O=C(O)C=CC(=O)O` (stereo unspecified) [Afatinib dimaleate], the cell viability was 85.2 in test [1]; 32.7 in test [2]; 57.8 in test [3]; 56 in test [4]; 35.3 ± 3 in [5]; 53.8 in test [6]. In addition, the cell viability is 35.2 ± 4.2 in [7]; 32.5 in test [8]; 32.4 ± 2.1 in [9]; 30.7 in [10]; 40.1 ± 7.4 in test [11]; 41.1 ± 4.1 in test [12]. Further, the cell viability in [13] was found to be 54.6 ± 7.
Turning to `CC1(C)Cc2c(-c3ccccc3)c(-c3ccc(Cl)cc3)c(CC(=O)O)n2C1` [Licofelone], the cell viability in test [1] stood at 125; in test [2], 103; in [3], 90.3; in test [4], 97.1; in [5], 46.1 ± 16; in test [6], 99.4. For the same molecule, the cell viability in test [7] was determined as 31.5 ± 2.2; in test [8], 90.2; in [9] it was 84.6 ± 0.91; in test [10], 89.5; in test [11] it was 86.3 ± 4; in test [12], 47.3 ± 7. For the same molecule, the cell viability in test [13] amounted to 88.4 ± 11.
As to `Clc1ccc(C(Cn2ccnc2)OCc2ccsc2Cl)c(Cl)c1` (stereo unspecified) [Tioconazole], the cell viability in test [1] came out at 98.7; in [2], 104; in test [3] it was 111; in test [4] it was 90.1; in [5], 115 ± 63; in test [6], 110. The cell viability in test [7] was 40.7 ± 32; in test [8] it was 92.1; in test [9], 50.1 ± 3.6; in test [10] it was 119; in test [11], 60.2 ± 8.4; in test [12] it was 35.8 ± 5.1. Besides, in test [13], the cell viability stood at 100 ± 2.3.
For the molecule `CC(NCCCc1cccc(C(F)(F)F)c1)c1cccc2ccccc12.Cl` (stereo unspecified) [Cinacalcet HCl], the cell viability is 94.5 in [1]; 85.7 in test [2]; 76.7 in test [3]; 81.6 in test [4]; 38.8 ± 2.6 in test [5]; 46.8 in test [6]. The cell viability is 21.6 ± 4.7 in [7]; 64.8 in test [8]; 43.3 ± 2.8 in test [9]; 43.6 in test [10]; 29.6 ± 2.4 in test [11]; 43.2 ± 5.7 in [12]. The molecule further showed a cell viability in test [13] of 27.6 ± 1.3.
Consider `COc1cccc2c1C(=O)c1c(O)c3c(c(O)c1C2=O)CC(O)(C(=O)CO)CC3OC1CC(N)C(O)C(C)O1.Cl` (stereo unspecified) [Doxorubicin (Adriamycin) HCl], for which the cell viability in test [1] was 93.6; in test [2] it was 38.7; in [3], 26.8; in [4] it was 45.9; in test [5], 70.4 ± 23; in test [6], 196. Further, the cell viability in test [7] stood at 29.7 ± 8.2; in test [8], 41.4; in [10], 66.1; in [11], 33.1 ± 1.4; in test [12], 35.6 ± 6.6; in test [13] it was 77 ± 21.

The values are drawn from the supplement of paper PMC6992640.
